Screens deposited in PubChem by National Center for Advancing Translational Sciences (NCATS).
Luc counter – Counterscreen for Luciferase (Kinase-Glo TM) Inhibition; Kinase-Glo luciferase, ATP luminescence, 8 min; Potency, µM (top dose mostly 38.3 µM), inactives show at the highest dose activity change, negative = inhibition, hits mostly inhibitors; actives 0.28% (n = 200,000); note: % is set by controls: 0 for no effect and ±100 for the full control effect; nearly all actives have a fitted effect of over 60% in size
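Recombinant Kinase-Glo luciferase, 10 uM ATP (linear range), luciferin; imidazole pH 7.2 / KCl / MgCl2 / Tween / BSA buffer; 8 min RT; luminescence.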
NPC1 promoter act – qHTS Assay for NPC1 Promoter Activators; Huh7 NPC1 promoter luciferase reporter, 24 h; Potency, µM (doses to about 9.22 µM), for the others: at the top dose activation, most hits filed as activators; actives 2.4% (n = 320,000); note: % of control where 0% means no effect; nearly all actives have a fitted effect of over 60% in size
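In 1536-well qHTS, Huh7 cells harboring an NPC1 promoter–luciferase construct received compound for 24 h; activation was quantified by luminescence following luciferase reagent addition.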
SMN2 splice up – qHTS Assay for Enhancers of SMN2 Splice Variant Expression; actives 2.8% (n = 210,000); Potency, µM (top dose mostly 46.1 µM), for the others: at the top dose activity change, positive = activation, usual class: activators; HEK293 SMN2-luciferase splicing reporter, luminescence, 30-36 h; note: % of control where 0% means no effect; nearly all actives have a fitted effect of over 55% in size
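qHTS luciferase splicing reporter: luminescence rises when SMN2 exon 7 is included in transfected HEK293 cells. Compound exposure lasted 30-36 h at 37C, with 4.5 mM final sodium butyrate as control, followed by a ONE-Glo read.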
FLuc counter – qHTS profiling assay for firefly luciferase inhibitor/activator using purifed enzyme and Km concentrations of substrates (counterscreen for miR-21 project). purified FLuc, Km substrates, luminescence inhibition. actives 6.9% (n = 360,000). AID 588342, 2011. Potency, µM (doses to about 57.5 µM), without a hit: at the top dose activity change, negative = inhibition, most hits filed as inhibitors;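 note: plate controls were vehicle for no effect and reference inhibitor for full effect; nearly all actives have a fitted effect of over 55% in size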
Target sequence (P08659 whole entry, looked up): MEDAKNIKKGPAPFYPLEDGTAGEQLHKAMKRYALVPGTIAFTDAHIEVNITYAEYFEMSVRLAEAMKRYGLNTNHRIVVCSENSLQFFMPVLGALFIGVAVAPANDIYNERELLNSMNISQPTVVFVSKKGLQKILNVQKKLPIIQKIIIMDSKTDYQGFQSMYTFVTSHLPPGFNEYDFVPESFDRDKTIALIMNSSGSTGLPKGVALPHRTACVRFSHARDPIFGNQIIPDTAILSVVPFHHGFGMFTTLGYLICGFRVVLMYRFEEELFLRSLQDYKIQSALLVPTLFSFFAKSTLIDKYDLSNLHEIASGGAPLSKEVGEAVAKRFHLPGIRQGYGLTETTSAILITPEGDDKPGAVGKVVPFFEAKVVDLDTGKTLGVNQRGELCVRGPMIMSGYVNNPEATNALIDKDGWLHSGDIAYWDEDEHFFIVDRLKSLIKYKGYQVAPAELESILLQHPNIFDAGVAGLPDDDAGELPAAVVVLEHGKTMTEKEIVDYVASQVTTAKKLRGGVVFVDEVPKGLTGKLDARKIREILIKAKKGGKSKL
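Purified P. pyralis luciferase, 10 nM final, with Km-level 10 uM D-luciferin and 10 uM ATP in 50 mM Tris acetate pH 7.5, 10 mM Mg acetate, 0.01% Tween-20, 0.05% BSA; 6-point qHTS titration about 60 µM downward; luminescence read.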
Rab9 prom act – qHTS Assay for Rab9 Promoter Activators | Potency, µM (highest dose often 9.22 µM), for inactives: at the top dose activation, negative = inhibition, usual class: activators | actives 2.8% (n = 320,000) | Huh7 Rab9 promoter-luciferase reporter, luminescence, 24 h; note: % of control where 0% means no effect; nearly all actives have a fitted effect of over 60% in size
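Stable Rab9-luc Huh7, 1500 cells/well, 2 h settle; cmpd in DMSO, 24 h, 37 °C/5% CO2; luciferase reagent 10 min RT; luminescence.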
ELG1 genotox – qHTS screen for small molecules that induce genotoxicity in human embryonic kidney (HEK293T) cells expressing luciferase-tagged ELG1; HEK293T ELG1-luciferase reporter, luminescence, 16 h; Potency, µM (highest dose often 46 µM), inactives show at the top dose activity change, positive = activation, hits mostly activators; actives 1.3% (n = 330,000); note: % of control where 0% means no effect; nearly all actives have a fitted effect of over 60% in size
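Genotoxicity was scored as increased ELG1-luciferase reporter signal, measured by ONE-Glo luminescence (30 min, room temperature). Compound or vehicle exposure of the HEK293T reporter cells lasted 16 hr at 37°C.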
* marks the source's active call; other numbers are inactive results; ? = inconclusive; · = no result shown. Most compounds without a hit are left out; they make up all but 7.5% or so of the library. Calls come from the whole dose curve; as a rule, active = well fitted curve in the direction sought with a large enough effect; inconclusive = small, poorly fitted or top-dose-only effect, or another doubt; inactive = no such curve, though single readings can be large; an effect the other way counts as inactive or inconclusive. Potency is the fitted concentration of half-maximal effect.

SMILES	Luc counter	NPC1 promoter act	SMN2 splice up	FLuc counter	Rab9 prom act	ELG1 genotox
Cc1ccc(NC(=O)c2ccc(COc3ccccc3)o2)nc1	·	18.3%	·	?	14.9%	?
CCc1cccc(C)c1NC(=O)CSc1nc(C)cc(C)c1C(=O)Nc1ccccc1	·	·	·	-9.1%	·	·
COc1ccc(/C=C2/C(=O)N(c3cccc(F)c3)N=C2C)c(OC)c1	·	2.1%	·	?	-0.1%	-6.0%
Cn1c(/C(C#N)=C/c2ccccc2Br)nc2ccccc21	·	·	4.5%	7.57µM*	·	·
Fc1cc2[nH]c(=S)[nH]c2c(Br)c1N1CCSCC1	·	11.1%	·	13.5µM*	10.2%	10.5%
COc1cc(NC(=O)N2CCC(CN3CCCC3)CC2)cc(OC)c1OC	·	·	·	-6.4%	·	·
O=C(Oc1ccccc1)N1CCC2(CC1)CCN(c1ccncc1)CC2	-1.5%	·	-80.1%	·	·	·
COC(=O)C(C)Oc1ccc(-c2nccc(-c3ccc(F)cc3)n2)cc1 (stereo unspecified)	·	7.4%	·	15.1µM*	0.0%	3.6%
O=C(NC1CC(=O)N(c2ccccc2)C1)c1ccc(S(=O)(=O)N2CCCC2)cc1 (stereo unspecified)	·	·	·	-0.8%	·	·
COc1cccc(-c2nnc(-c3ccc(C(F)(F)F)cc3)o2)c1	-1.2%	?	22.4µM*	?	?	?
Clc1ccccc1Nc1nc(-c2cccnc2)cs1	-21.6%	3.16µM*	2.82µM*	1.69µM*	0.708µM*	?
Cc1cnc(C(=O)Nc2ccc3c(c2)CCC3)cn1	-4.7%	?	11.2µM*	2.39µM*	0.501µM*	?
CCOc1ccc(S(=O)(=O)Nc2nc3ccccc3nc2Nc2ccc(OC)cc2)cc1	·	·	-6.4%	13.5µM*	·	·
O=C(Cc1ccccc1)N/N=C/c1ccc2c(c1)OCO2	-0.6%	2.51µM*	15.8µM*	15.1µM*	3.98µM*	?
COc1cc(-c2noc(-c3ccc(NCc4ccccc4)c([N+](=O)[O-])c3)n2)cc(OC)c1OC	·	·	·	15.1µM*	·	·
Cc1ccc2cccc(OCC(=O)Nc3ccc4c(c3)OCO4)c2n1	-2.3%	6.4%	-16.7%	-19.2%	-2.9%	-7.4%
Cc1cc(NC(=O)c2cccc(C(=O)Nc3cc(C)on3)n2)no1	0.5%	0.3%	13.8%	-1.5%	-16.4%	-3.5%
O=C(CCN1C(=O)/C(=C\C=C\c2ccccc2)SC1=S)Nc1cccc(C(=O)O)c1	·	3.16µM*	·	0.953µM*	?	?
Cc1nn(CC(=O)Nc2cc(F)ccc2F)c(=O)c2cccn12	·	·	·	-11.0%	·	·
O=C1CCCCCN1Cc1nnc(SCc2nc3ccccc3s2)n1-c1ccccn1	-2.5%	18.3%	-32.4%	7.57µM*	?	?
Cc1ccc2c(c1)c1c(c(=O)n(-c3ccccc3C)c(=O)n1Cc1cccc(F)c1)n2C	·	·	·	-7.0%	·	·
COc1ccc(-n2c(C)cc(/C=C3/SC(=O)N(CC(=O)N4CCOCC4)C3=O)c2C)cc1	-3.1%	14.3%	4.2%	1.69µM*	23.5%	2.8%
N/C(=N\OC(=O)c1ccc(Br)o1)c1ccccn1	?	0.562µM*	12.6µM*	2.69µM*	2.24µM*	?
Clc1ccc(-n2ncc3c(N4CCCC4)ncnc32)cc1	-1.7%	0.501µM*	-74.9%	0.338µM*	0.316µM*	0.184µM*
O=c1cc(COc2ccccc2Cl)nc2scc(-c3ccccc3)n12	·	·	-3.9%	?	·	·
Cc1ccc(CCNC(=O)CN2CCN(Cc3ccc(Cl)cc3)C2=O)cc1	·	·	-6.8%	2.4%	·	·
CC12CCC(C(=O)Nc3nccs3)(OC1=O)C2(C)C (stereo unspecified)	4.7%	0.7%	6.3%	1.6%	2.0%	1.0%
